SW480 rerep = induces DNA re-replication in SW480 colon adenocarcinoma cells | SW480 DNA re-replication, Hoechst DNA content imaging, 48 h | Potency, µM (titrated, usually from 46.1 µM), for the others: at the highest dose re-replication activation, hits mostly activators | 340,000 tested, 1.8% active; also: % of control where 0% means no effect; nearly all actives have a fitted effect of over 55% in size
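Image-based DNA-content assay: after two days of treatment, nuclei were labelled with the DNA dye Hoechst and imaged, and hits were compounds raising the count of nuclei showing high fluorescence intensity.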
KB-3-1 cytotox = kills parental KB-3-1 adenocarcinoma cells | AID 1347075 | KB-3-1 viability, CellTiter-Glo ATP luminescence, 72 h | Potency, µM (doses to about 46.1 µM), usual class: cytotoxic | 400,000 tested, 1.4% active; also: % is scaled to controls: 0 for no effect and ±100 for the full control effect; nearly all actives have a fitted effect of over 60% in size
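Parental KB-3-1 adenocarcinoma cells in phenol-red-free DMEM with 10% FBS were pin-treated with compounds at several concentrations, incubated 72 h at 37 °C, and viability read by CellTiter-Glo luminescence; concentration-effect curves were fitted after normalization.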
KB-V1 MDR tox = kills drug-selected multidrug resistant KB-V1 cells. AID 1347076. 400,000 tested, 3.4% active. KB-V1 MDR cells viability, CellTiter-Glo, 72 h. Potency, µM (highest dose often 46.1 µM), actives largely listed as cytotoxic; also: % is scaled to controls: 0 for no effect and ±100 for the full control effect; nearly all actives have a fitted effect of over 60% in size
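Compound-treated KB-V1 multidrug-resistant cells, 72 h, 37 degrees C; viability by CellTiter-Glo. Fitted qHTS curves give the values.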
ELG1 DNA repair = blocks ELG1-dependent DNA repair in HEK293T cells; Potency, µM (series often up to 46.1 µM), for inactives: at the top dose activity change, negative = inhibition, actives largely listed as inhibitors; HEK293T ELG1-luciferase reporter, luminescence, 16 h; DNA damage induced by 5-fluorouridine; 330,000 tested, 2.3% active; also: % is scaled to controls: 0 for no effect and ±100 for the full control effect; nearly all actives have a fitted effect of over 55% in size
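5-Fluorouridine DNA damage + compound/DMSO, 2,000 cells/well, 16 h, 37 °C/5% CO2. ONE-Glo, 30 min RT, luminescence. Readout = decrease in reporter signal.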
MCF10A rerep = induces DNA re-replication in MCF 10a normal breast cells; MCF 10A DNA re-replication, Hoechst nuclear intensity, 48 h; Potency, µM (titrated, usually from 46.1 µM), inactives show at the highest dose activity, positive = re-replication, usual class: activators; 350,000 tested, 2.9% active; AID 624296; also: % of control where 0% means no effect; nearly all actives have a fitted effect of over 50% in size
* hit, by the source's call; i = inactive; ? = inconclusive; . = no result given; [ ] = remark or other dose. Most compounds without a hit are left out; they make up all but 8.2% or so of the library. Calls follow the shape of the dose curve; as a rule, active = well fitted curve in the direction sought with a large enough effect; inconclusive = small, poorly fitted or top-dose-only effect, or another doubt; inactive = no such curve, though single readings can be large; an effect the other way counts as inactive or inconclusive. Potency is read from the fitted curve at half-maximal effect.

SMILES	SW480 rerep	KB-3-1 cytotox	KB-V1 MDR tox	ELG1 DNA repair	MCF10A rerep
Cc1ccc(O)c(C(=O)c2cnc3c(c2)c(-c2ccc(F)cc2)c(C#N)c(=O)n3C)c1	-1%	i	i	?	-7%
Cc1ccc(C)c(NS(=O)(=O)c2cc(C(=O)NCCSC3CCCCC3)ccc2C)c1	?	i	?	21µM*	?
CCCc1nnc(NC(=O)Cn2c(=O)sc3ccccc32)s1	1%	i	18µM*	-4%	-5%
Cc1ccc2oc(/N=C(\N)NC(=O)C(C)(C)C)nc2c1	?	i	i	?	-30%
Cc1ccc(CNC(=O)CSc2nc3ccsc3c(=O)n2Cc2ccc(C(=O)O)cc2)cc1	-23%	i	?	6%	0.65µM*
C[C@@H]1CN([C@@H](C)CO)C(=O)c2cc(NC(=O)Nc3ccccc3)ccc2O[C@H]1CN(C)C(=O)Nc1cccc2ccccc12	9%	i	i	15µM*	?
COc1cc2ccnc(C=NO)c2cc1OC	.	i	?	.	.
CCOC(=O)C1=CC[C@H]2c3c(c4ccccc4n3C)C(=O)C1N2Cc1ccccc1	9%	i	i	?	24%
Cc1nc2c(c(C)c1CCC(=O)Nc1cccc(C(F)(F)F)c1)c(=O)n(C)c(=O)n2C	.	i	i	.	.
CCn1c(-c2cc(-c3cc(OC)ccc3OC)nc3ccccc23)n[nH]c1=S	1%	i	i	6.5µM*	4%
COCc1cc(C)nc2c1C(=O)NC(c1ccc(C)cc1)N2Cc1ccccc1 (stereo unspecified)	.	i	i	.	.
CCOC(=O)C1=C(C)NC2=C(C(=O)CC(c3ccc(OC)c(OC)c3)C2)C1c1ccc(C)o1 (stereo unspecified)	-5%	i	18µM*	?	4%
CN1CCN(NC(=O)c2cc(-c3ccc(Cl)s3)nc3ccccc23)CC1	16µM*	i	i	?	15µM*
O=C1NC[C@H](CCCCN2CCN(CCC3CCCCC3)C(=O)C2=O)N(CC2CCCCC2)C1=O	.	i	?	.	.
Cc1ccc(NC(=O)COC(=O)c2ccccc2Cl)cc1S(=O)(=O)N(C)C	-2%	i	i	2%	-4%
Cc1ccc(CN2CCN(C3CCN(C(=O)OC(C)(C)C)CC3)C(=O)C2=O)cc1	.	i	i	.	.
O=C(c1ccc(Cl)c(S(=O)(=O)N2CCOCC2)c1)N1CCc2ccccc2C1	1%	21µM*	3.7µM*	?	10%
COc1ccc(-c2nnn(CC(=O)N(Cc3cccs3)C(C)C(=O)NC3CCCC3)n2)cc1OC (stereo unspecified)	-3%	i	2.1µM*	?	7%
CC[C@@H]1C/C=C\Cc2ccccc2[C@@H](C(=O)C[C@H](O)CC(C)=O)OC1=O	7%	i	i	6%	?
O=C(N/N=C/c1cc([N+](=O)[O-])ccc1O)C12CC3CC(CC(C3)C1)C2	?	?	i	?	7.3µM*
Cc1c(C(=O)NCc2cccc(C(F)(F)F)c2)sc(=O)n1Cc1cccc(F)c1	.	?	15µM*	.	.
Cc1ccc(-c2cc(-c3ccc(F)cc3)nc(N)c2C#N)o1	12µM*	i	i	?	3.7µM*
CN(C)c1ncc(S(=O)(=O)c2ccccc2)c(-c2ccccc2Cl)n1	1%	i	18µM*	-3%	-2%
CCOC(=O)c1ccc(N2C(=O)c3n[nH]c(C)c3C2c2ccc(CC)cc2)cc1 (stereo unspecified)	.	i	i	.	.
Cc1ccccc1OCc1nc(-c2ccc(NC(=O)c3ccc4c(c3)OCO4)cc2)no1	?	i	?	?	21µM*
SMILES	SW480 rerep	KB-3-1 cytotox	KB-V1 MDR tox	ELG1 DNA repair	MCF10A rerep
O=C(c1ccco1)N(Cc1cccs1)c1ccc(F)cc1	.	i	i	.	.
CN1CCN(c2ccc(NC(=O)CSc3nnnn3-c3ccccc3Cl)cc2)CC1	21µM*	i	i	?	?
O=C(COC(=O)c1ccc2[nH]c3c(c2c1)CCCC3)Nc1ccccc1	?	i	?	-7%	23µM*
COc1ccc(NC(=O)c2oc3ccccc3c2NC(=O)C2CCCO2)cc1OC (stereo unspecified)	?	?	i	?	22%
CCOc1ccc(NC(=O)[C@@H]2CCCN2C(=O)c2cccs2)cc1S(=O)(=O)N1CCOCC1	-5%	i	i	24%	-1%
COc1ccc(C(=O)NC(=S)Nc2ccccc2N2CCOCC2)cc1[N+](=O)[O-]	-5%	?	?	18µM*	?
COc1ccccc1N1CCN(C(=O)C(CCSC)NS(=O)(=O)c2ccc3c(c2)oc(=O)n3C)CC1 (stereo unspecified)	.	i	i	.	.
CCOc1ccc(Cl)cc1S(=O)(=O)n1cnc2ccccc21	1%	?	4.5µM*	-17%	7.9µM*
CCn1c(SCC(=O)N2CCN(c3ccccc3)CC2)nnc1-c1ccoc1C	3%	i	?	16µM*	?
O=C(CSc1nc(CCC2CCCC2)nc2ccccc12)NCc1ccc2c(c1)OCO2	-3%	i	?	?	10µM*
Cc1noc(C)c1S(=O)(=O)N(C)C[C@H]1Oc2ccc(NS(=O)(=O)c3ccc(F)cc3)cc2C(=O)N([C@H](C)CO)C[C@@H]1C	26%	i	i	5.8µM*	10%
CN(C)c1ccc(N2C(=NC(=O)CCC3CCCC3)SC3CS(=O)(=O)CC32)cc1 (stereo unspecified)	-59%	?	i	2%	0%
CC(C)(C)c1nnc(NC(=O)CCS(=O)(=O)c2ccccc2)s1	?	i	i	6%	?
O=C1c2oc3ccccc3c(=O)c2C(c2cccnc2)N1Cc1ccco1 (stereo unspecified)	-9%	i	7.3µM*	6%	17%
COc1ccccc1CN1CCCC(CN(CCN(C)C)C(=O)C2CCCC2)C1 (stereo unspecified)	-2%	i	i	-5%	-4%
Cc1cc(C)cc(Nc2cc(C)nc3nc(-c4ccco4)nn23)c1	.	i	i	.	.
CCOC(=O)c1c(NC(=O)CSc2nc3cc(Cl)ccc3c(=O)n2Cc2ccco2)sc(C(=O)N(C)C)c1C	9%	i	i	3.3µM*	?
COC(=O)c1cc2oc(C)cc2n1Cc1ccccc1Cl	.	i	i	.	.
O=C(C1CCN(Cc2cc(Cl)ccc2O)CC1)N1CCN(Cc2ccccc2)CC1	11%	?	10µM*	-14%	13%
COc1cc2c(NC3CCN(C)CC3)nc(N3CCCN(C)CC3)nc2cc1OCCCCN(C)C	.	16µM*	i	.	.
COc1ccccc1N(CCC#N)C(=O)CSc1nnc2ccccn12	0%	.	.	14%	?
CCOC(=O)C1=C(C)N=c2s/c(=C/c3ccc(OCC(=O)O)cc3)c(=O)n2C1c1ccc(F)cc1 (stereo unspecified)	-6%	i	i	-3%	?

Compound activity as filed in PubChem.
